# Data: PubChem BioAssay (EPA / NIEHS)
# Values joined by “and” are separate entries in the source; they are usually repeats but may differ in a detail not shown here. Equal values may be shown once. Inconclusive results are not listed. The source holds several records for some structures; these can differ, active in one and inactive in another. Active and inactive are the calls of the source. How the source made its calls: active means hit-call score of the fitted dose curve at least 0.9, where 1 is the maximum; inconclusive means response in the unintended direction; inactive means score below 0.9.
# Tests used:
# [1] = target: human Thyroid hormone Receptor beta (TRb), THRB (gene 7068) (UniProt P10828); experiment: ATG_hTRb_XSP1: Attagene TRANS-FACTORIAL Multi-Species (XSP1) HepG2 Assay for human Thyroid hormone Receptor beta (TRb) (AID 2283808)
# Chain of human Thyroid hormone Receptor beta (TRb), THRB (gene 7068) (P10828 whole entry, looked up, the tested form may be a part): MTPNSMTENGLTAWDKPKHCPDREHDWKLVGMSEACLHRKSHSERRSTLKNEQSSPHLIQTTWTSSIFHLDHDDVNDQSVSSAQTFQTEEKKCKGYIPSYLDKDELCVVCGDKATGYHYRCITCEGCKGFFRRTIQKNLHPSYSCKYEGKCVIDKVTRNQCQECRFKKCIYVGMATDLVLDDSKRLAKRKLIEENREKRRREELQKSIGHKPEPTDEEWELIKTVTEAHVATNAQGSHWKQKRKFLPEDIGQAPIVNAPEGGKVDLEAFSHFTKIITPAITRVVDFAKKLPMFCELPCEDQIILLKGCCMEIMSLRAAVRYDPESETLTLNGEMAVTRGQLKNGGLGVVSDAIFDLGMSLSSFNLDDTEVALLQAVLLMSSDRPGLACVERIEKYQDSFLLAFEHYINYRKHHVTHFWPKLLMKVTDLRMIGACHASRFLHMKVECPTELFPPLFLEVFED
# Outline: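 Readout is reporter mRNA induction measured by RT-PCR, fluorescent labelling and capillary electrophoresis, fitted upward relative to DMSO. Transiently transfected human HepG2 cells expressing NR-Gal4 chimeras were dosed for 24 h, medium containing 3 nM 6-alpha-fluorotestosterone.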
# [2] = target: zebrafish Thyroid Hormone Receptor beta (TRb), thrb (gene 30607) (UniProt Q9PVE4); experiment: ATG_zfTRb_XSP1: Attagene TRANS-FACTORIAL Multi-Species (XSP1) HepG2 Assay for zebrafish Thyroid Hormone Receptor beta (TRb) (AID 2283809)
# Chain of zebrafish Thyroid Hormone Receptor beta (TRb), thrb (gene 30607) (Q9PVE4 whole entry, looked up, the tested form may be a part): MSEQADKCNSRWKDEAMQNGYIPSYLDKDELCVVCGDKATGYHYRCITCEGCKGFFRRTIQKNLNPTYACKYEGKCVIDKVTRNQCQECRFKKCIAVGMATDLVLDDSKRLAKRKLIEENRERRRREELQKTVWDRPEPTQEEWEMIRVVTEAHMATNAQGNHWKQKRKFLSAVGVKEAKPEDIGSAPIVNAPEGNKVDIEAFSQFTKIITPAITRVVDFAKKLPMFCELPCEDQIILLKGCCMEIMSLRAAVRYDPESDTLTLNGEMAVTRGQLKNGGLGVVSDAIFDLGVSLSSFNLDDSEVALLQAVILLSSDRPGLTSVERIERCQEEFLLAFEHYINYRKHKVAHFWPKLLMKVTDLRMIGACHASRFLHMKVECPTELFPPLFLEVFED
# Outline: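 HepG2 cells transiently transfected with multiplexed GAL4-UAS reporter units expressing chimeric zebrafish TRb–Gal4. Dosed 24 h with 3 nM 6-alpha-fluorotestosterone present; reporter mRNA measured by RT-PCR, HpaI digestion and capillary electrophoresis; gain of signal versus DMSO.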
# [3] = ATG_M_06_XSP2: Attagene TRANS-FACTORIAL Multi-Species (XSP2) HepG2 Assay for M06 Transcription Factor (Internal Marker) (AID 2283811);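 further: internal background marker reporter mRNA measured by RT-PCR and capillary electrophoresis; hits are increases in signal above the DMSO baseline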
# Outline: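 Readout: fluorescent reporter-mRNA peaks by capillary electrophoresis after RT-PCR and HpaI digest, scored upward relative to DMSO. Transfected HepG2, 24 h chemical exposure, with 3 nM 6-alpha-fluorotestosterone and 1.5 nM norgestrel added.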
# [4] = tested on: turtle Estrogen Receptor (ERa), gene 101933533; experiment: ATG_trERa_XSP2: Attagene TRANS-FACTORIAL Multi-Species (XSP2) HepG2 Assay for turtle Estrogen Receptor (ERa) (AID 2283812);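 further: actives raise reporter signal above DMSO so AC50 reflects agonist activity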
# Outline: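 Readout is reporter mRNA quantified by RT-PCR with capillary electrophoresis after 24 h compound exposure, increase relative to DMSO. Uses transiently transfected human HepG2 liver cells carrying a chimeric turtle ERa-Gal4 receptor driving GAL4-UAS reporters.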
# [5] = target: zebrafish Estrogen Receptor (ER1), esr1 (gene 259252) (UniProt P57717); experiment: ATG_zfER1_XSP2: Attagene TRANS-FACTORIAL Multi-Species (XSP2) HepG2 Assay for zebrafish Estrogen Receptor (ER1) (AID 2283816)
# Chain of zebrafish Estrogen Receptor (ER1), esr1 (gene 259252) (P57717 whole entry, looked up, the tested form may be a part): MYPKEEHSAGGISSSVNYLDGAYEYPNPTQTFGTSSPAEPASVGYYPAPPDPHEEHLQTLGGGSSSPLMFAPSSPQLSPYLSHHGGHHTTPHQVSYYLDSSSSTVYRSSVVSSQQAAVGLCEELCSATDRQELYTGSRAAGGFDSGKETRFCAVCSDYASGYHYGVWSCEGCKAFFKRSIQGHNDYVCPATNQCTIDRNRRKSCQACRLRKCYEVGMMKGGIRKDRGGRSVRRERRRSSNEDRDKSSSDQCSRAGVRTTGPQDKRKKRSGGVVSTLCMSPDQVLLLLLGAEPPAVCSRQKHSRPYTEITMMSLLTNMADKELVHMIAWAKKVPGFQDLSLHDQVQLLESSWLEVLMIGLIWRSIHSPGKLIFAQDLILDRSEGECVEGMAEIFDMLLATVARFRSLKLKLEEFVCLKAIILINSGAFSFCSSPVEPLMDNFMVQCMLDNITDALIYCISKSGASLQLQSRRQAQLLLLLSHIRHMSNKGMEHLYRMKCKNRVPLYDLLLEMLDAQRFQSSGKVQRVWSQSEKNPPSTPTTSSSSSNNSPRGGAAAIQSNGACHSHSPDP
# Outline: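 After 24 h compound exposure, RNA from transfected HepG2 cells was reverse-transcribed and reporter transcripts resolved by capillary electrophoresis. The TRANS format reads exogenous zebrafish ER1-Gal4 chimera activity on GAL4-UAS elements; gain of signal against DMSO.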
# [6] = target: chicken Estrogen Receptor (ERa), ESR1 (gene 396099) (UniProt P06212); experiment: ATG_chERa_XSP2: Attagene TRANS-FACTORIAL Multi-Species (XSP2) HepG2 Assay for chicken Estrogen Receptor (ERa) (AID 2283817);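 further: actives raise reporter signal above DMSO so AC50 reflects ER activation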
# Chain of chicken Estrogen Receptor (ERa), ESR1 (gene 396099) (P06212 whole entry, looked up, the tested form may be a part): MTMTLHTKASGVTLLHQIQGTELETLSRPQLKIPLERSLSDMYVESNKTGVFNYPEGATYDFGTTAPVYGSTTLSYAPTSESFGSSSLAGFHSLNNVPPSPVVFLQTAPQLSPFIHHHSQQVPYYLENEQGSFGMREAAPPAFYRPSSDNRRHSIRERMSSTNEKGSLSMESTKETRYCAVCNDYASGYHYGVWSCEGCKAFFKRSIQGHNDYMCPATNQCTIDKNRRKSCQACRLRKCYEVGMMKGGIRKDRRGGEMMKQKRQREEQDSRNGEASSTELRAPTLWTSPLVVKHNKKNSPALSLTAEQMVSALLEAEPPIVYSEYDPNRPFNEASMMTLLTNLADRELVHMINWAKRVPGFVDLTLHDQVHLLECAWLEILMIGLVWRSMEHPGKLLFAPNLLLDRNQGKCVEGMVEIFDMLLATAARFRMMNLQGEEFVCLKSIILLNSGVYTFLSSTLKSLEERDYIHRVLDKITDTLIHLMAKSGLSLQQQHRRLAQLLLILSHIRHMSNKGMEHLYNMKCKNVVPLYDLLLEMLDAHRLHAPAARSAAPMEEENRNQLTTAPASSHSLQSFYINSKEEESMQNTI
# Outline: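 Readout: fluorescent reporter-transcript fragments resolved by capillary electrophoresis after RT-PCR and HpaI cut. Chicken ERa-Gal4 fusion in transiently transfected HepG2, dosed for 24 h; activity taken as increase over DMSO baseline.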
# [7] = ATG_XTT_Cytotoxicity_XSP1: Cytotoxicity Assessment in the Attagene TRANS-FACTORIAL Multi-Species (XSP1) HepG2 Assay (AID 2283810)
# Outline: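 XTT viability readout taken at 24 hours post-dosing in HepG2 liver cells co-treated with 3 nM 6-alpha-fluorotestosterone. Signal loss relative to DMSO controls reflects cytotoxicity.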
# [8] = target: GAL4 Transcription Factor (Internal Marker), GAL4 (gene 855828) (UniProt P04386); experiment: ATG_GAL4_XSP2: Attagene TRANS-FACTORIAL Multi-Species (XSP2) HepG2 Assay for GAL4 Transcription Factor (Internal Marker) (AID 2283814);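 further: GAL4 reporter mRNA background control in MRTU transfected cells not a receptor target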
# Chain of GAL4 Transcription Factor (Internal Marker), GAL4 (gene 855828) (P04386 whole entry, looked up, the tested form may be a part): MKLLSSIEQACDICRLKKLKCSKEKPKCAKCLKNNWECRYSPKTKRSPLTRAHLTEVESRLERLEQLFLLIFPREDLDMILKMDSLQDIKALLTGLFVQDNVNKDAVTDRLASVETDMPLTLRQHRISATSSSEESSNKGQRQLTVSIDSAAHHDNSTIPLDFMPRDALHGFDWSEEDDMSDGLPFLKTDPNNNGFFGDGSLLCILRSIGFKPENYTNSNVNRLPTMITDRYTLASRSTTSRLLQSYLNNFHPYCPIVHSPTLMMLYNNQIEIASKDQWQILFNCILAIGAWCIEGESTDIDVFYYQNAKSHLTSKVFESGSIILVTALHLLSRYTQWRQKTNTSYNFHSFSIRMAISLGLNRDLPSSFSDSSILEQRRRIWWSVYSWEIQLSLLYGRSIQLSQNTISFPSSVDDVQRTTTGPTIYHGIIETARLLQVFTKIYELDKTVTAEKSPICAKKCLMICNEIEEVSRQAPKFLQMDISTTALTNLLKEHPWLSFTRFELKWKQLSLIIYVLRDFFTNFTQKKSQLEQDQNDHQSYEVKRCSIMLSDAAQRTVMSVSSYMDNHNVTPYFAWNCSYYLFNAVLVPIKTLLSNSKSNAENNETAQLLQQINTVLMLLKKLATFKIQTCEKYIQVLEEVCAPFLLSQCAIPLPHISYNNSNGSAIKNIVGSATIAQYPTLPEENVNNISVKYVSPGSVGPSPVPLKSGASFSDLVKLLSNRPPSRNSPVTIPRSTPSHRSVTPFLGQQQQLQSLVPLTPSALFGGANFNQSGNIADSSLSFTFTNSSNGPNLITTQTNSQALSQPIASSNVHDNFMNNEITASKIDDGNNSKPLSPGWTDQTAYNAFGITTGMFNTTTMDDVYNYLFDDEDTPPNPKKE
# Outline: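 Background-control readout: gain-of-signal fitted against DMSO. After 24 h exposure of transfected HepG2 (MRTU, GAL4-UAS reporters; 3 nM 6-alpha-fluorotestosterone, 1.5 nM norgestrel present), transcripts quantified by RT-PCR and capillary electrophoresis fluorescence.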
# [9] = target: Estrogen receptor beta (Homo sapiens) (UniProt Q92731); experiment: ATG_hERb_XSP2: Attagene TRANS-FACTORIAL Multi-Species (XSP2) HepG2 Assay for human Estrogen Receptor (ERb) (AID 2283813);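 further: actives raise reporter mRNA above DMSO so AC50 reflects agonist induction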
# Chain of Estrogen receptor beta (Homo sapiens) (Q92731 whole entry, looked up, the tested form may be a part): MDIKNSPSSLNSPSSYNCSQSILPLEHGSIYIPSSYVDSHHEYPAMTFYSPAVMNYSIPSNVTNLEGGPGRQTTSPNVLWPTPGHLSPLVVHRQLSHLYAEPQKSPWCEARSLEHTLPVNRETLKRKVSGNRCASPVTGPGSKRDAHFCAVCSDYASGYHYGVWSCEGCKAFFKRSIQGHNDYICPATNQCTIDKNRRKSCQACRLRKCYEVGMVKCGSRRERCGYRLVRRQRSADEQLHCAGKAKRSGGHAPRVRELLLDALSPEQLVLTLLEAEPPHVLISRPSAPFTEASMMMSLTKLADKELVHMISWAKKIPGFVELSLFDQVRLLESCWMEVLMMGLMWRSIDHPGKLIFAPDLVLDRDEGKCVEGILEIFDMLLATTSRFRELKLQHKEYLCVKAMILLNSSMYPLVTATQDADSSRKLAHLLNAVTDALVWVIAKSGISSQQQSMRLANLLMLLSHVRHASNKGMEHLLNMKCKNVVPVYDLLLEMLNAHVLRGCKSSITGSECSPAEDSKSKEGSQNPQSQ
# Outline: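 Transient TRANS reporter system in HepG2: after 24 h of chemical, RNA is reverse-transcribed, reporter cDNA amplified, FAM-labelled and sized by capillary electrophoresis. Induction of the human ERb-Gal4 reporter is measured relative to DMSO.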
# [10] = tested on: turtle Androgen Receptor (AR), gene 101947425; experiment: ATG_trAR_XSP2: Attagene TRANS-FACTORIAL Multi-Species (XSP2) HepG2 Assay for turtle Androgen Receptor (AR) (AID 2283815);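 on AC50: potency for gain of reporter signal meaning activation above DMSO baseline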
# Outline: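 Reporter transcripts were quantified via RT-PCR and capillary electrophoresis and fitted upward against DMSO. Transiently transfected human HepG2 cells carrying NR-Gal4 chimeras were exposed 24 h, with 3 nM 6-alpha-fluorotestosterone plus 1.5 nM norgestrel added.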
compound,measurement,setting,value
O=C1C2(Cl)C3(Cl)C4(Cl)C(Cl)(Cl)C5(Cl)C3(Cl)C1(Cl)C5(Cl)C24Cl (stereo not given),outcome,[1],inactive
same,outcome,[2],inactive
same,outcome,[3],inactive
same,AC50,[4],0.514 µM (active)
same,outcome,[5],inactive
same,AC50,[6],1.33 µM (active)
CC1(C)CCC(Cc2ccc(Cl)cc2)C1(O)Cn1cncn1 (stereo not given),outcome,[1],inactive
same,outcome,[2],inactive
same,outcome,[7],inactive
same,outcome,[3],inactive
same,AC50,[4],5.11 µM (active)
same,outcome,[8],inactive
same,outcome,[5],inactive
same,AC50,[6],3.58 µM (active)
O=S(=O)(c1ccc(Cl)cc1)c1ccc(Cl)cc1,outcome,[3],inactive
same,AC50,[4],14.4 µM (active) and 15.9 µM (active)
same,AC50,[9],8.12 µM (active)
same,outcome,[9],inactive
same,AC50,[5],26.6 µM (active) and 37.7 µM (active)
same,AC50,[6],35.3 µM (active) and 19.3 µM (active)
CC(C)(C)CC(C)(C)c1ccc(O)cc1,outcome,[2],inactive
same,outcome,[7],inactive
same,outcome,[3],inactive
same,AC50,[4],5.79 µM (active)
same,outcome,[9],inactive
same,AC50,[6],4.49 µM (active)
CC(C)C1CCC(Cc2ccc(Cl)cc2)C1(O)Cn1cncn1 (stereo not given),outcome,[3],inactive
same,outcome,[4],inactive
same,outcome,[9],inactive
same,outcome,[8],inactive
same,outcome,[5],inactive
same,outcome,[6],inactive
Clc1ccc(C2(Cn3cncn3)CC(Br)CO2)c(Cl)c1 (stereo not given),outcome,[3],inactive
same,AC50,[4],19.8 µM (active)
same,outcome,[4],inactive
same,outcome,[9],inactive
same,outcome,[8],inactive
same,outcome,[5],inactive
same,AC50,[6],3.47 µM (active)
same,outcome,[6],inactive
Oc1c(I)cc(I)cc1I,outcome,[3],inactive
same,outcome,[9],inactive
same,outcome,[5],inactive
same,AC50,[6],2.58 µM (active)
Oc1ccc(-c2ccccc2)cc1,outcome,[3],inactive
same,AC50,[4],1.44 µM (active) and 925 nM (active)
same,AC50,[9],1.16 µM (active) and 1.68 µM (active)
same,AC50,[5],4.42 µM (active) and 8.23 µM (active)
same,AC50,[6],712 nM (active) and 200 nM (active)
C[C@]12CCC(=O)C[C@@H]1CC[C@@H]1[C@@H]2CC[C@]2(C)[C@@H](O)CC[C@@H]12,outcome,[1],inactive
same,outcome,[7],inactive
same,outcome,[3],inactive
same,outcome,[4],inactive
same,outcome,[9],inactive
same,AC50,[10],0.0339 µM (active)
same,outcome,[5],inactive
same,outcome,[6],inactive
C[C@]12CC[C@H](O)CC1=CC[C@@H]1[C@@H]2CC[C@]2(C)C(=O)CC[C@@H]12,outcome,[3],inactive
same,AC50,[4],2.22 µM (active) and 1.09 µM (active)
same,AC50,[9],1.14 µM (active) and 962 nM (active)
same,outcome,[8],inactive
same,AC50,[5],13.9 µM (active) and 7.49 µM (active)
same,AC50,[6],2.19 µM (active) and 1.14 µM (active)
CC12CC1(C)C(=O)N(c1cc(Cl)cc(Cl)c1)C2=O (stereo not given),outcome,[2],inactive
same,outcome,[7],inactive
same,outcome,[3],inactive
same,AC50,[4],100 µM (active)
same,outcome,[4],inactive
same,outcome,[9],inactive
same,outcome,[8],inactive
same,outcome,[5],inactive
same,AC50,[6],58.5 µM (active)
same,outcome,[6],inactive
CC(=O)C=C(C)C,outcome,[3],inactive
same,outcome,[4],inactive
same,outcome,[5],inactive
same,outcome,[6],inactive
C[C@H]1CCCC(=O)CCC/C=C/c2cc(O)cc(O)c2C(=O)O1,outcome,[3],inactive
same,AC50,[4],7 nM (active) and 1.7 nM (active)
same,AC50,[9],0.00299 µM (active)
same,outcome,[9],inactive
same,AC50,[5],9.96 nM (active)
same,outcome,[5],inactive
same,AC50,[6],6.03 nM (active) and 1.45 nM (active)
CC(C)(C)c1cc(O)ccc1O,outcome,[2],inactive
same,outcome,[3],inactive
same,AC50,[4],15.3 µM (active)
same,outcome,[10],inactive
same,outcome,[5],inactive
same,AC50,[6],24.6 µM (active)
COP(=O)(OC)O/C(=C\Cl)c1cc(Cl)c(Cl)cc1Cl,outcome,[2],inactive
same,outcome,[3],inactive
same,AC50,[4],3.18 µM (active)
same,outcome,[8],inactive
same,AC50,[6],4.9 µM (active)
